Source: PubChem (The Scripps Research Institute Molecular Screening Center)
DAX1 inh-1 = DAX1 (NR0B1) inhibitors, primary screen, cell-based, HEK293, Gal4-DAX1, luciferase luminescence; Nuclear receptor subfamily 0 group B member 1 (Homo sapiens), P51843; HEK293 Gal4-DAX1 luciferase reporter; inhibition, % at 6.75 µM; 340,000 tested, 0.99% active;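 active means inhibition above the mean over all tested compounds plus 3 SD, cut at about 4.2% in these data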;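 further: 0% = DAX1-transfected cells with DMSO and 100% = empty-vector control cells with DMSO; inhibition shows as a rise in luminescence from relieved DAX1 repression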
Target sequence (P51843 207-470 limits assumed): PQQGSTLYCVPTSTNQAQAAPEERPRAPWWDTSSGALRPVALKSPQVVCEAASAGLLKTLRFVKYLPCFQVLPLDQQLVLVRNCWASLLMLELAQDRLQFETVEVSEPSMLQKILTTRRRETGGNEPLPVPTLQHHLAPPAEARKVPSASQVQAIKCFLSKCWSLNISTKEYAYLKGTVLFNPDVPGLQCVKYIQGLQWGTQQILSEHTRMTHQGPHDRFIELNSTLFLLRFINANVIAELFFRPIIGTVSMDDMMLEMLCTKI
DAX1 inh-2 = DAX1 (NR0B1) inhibitors on StAR promoter, primary screen, cell-based, luminescence, SF-1 (NR5A1), full-length DAX-1; HEK293T StAR-luciferase reporter, SF-1/DAX-1 repression relief; inhibition, % at 6.8 µM; 370,000 tested, 1.1% active; AID 652010, 2013;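 active means inhibition above the mean over all tested compounds plus 3 SD, cut at about 3.6% in these data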;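 further: 0% = DAX-1 cells with DMSO and 100% = cells lacking DAX-1 with DMSO; higher inhibition means more luminescence from relief of DAX-1 repression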
SMARCA2 activ = SMARCA2 (BRM) function activators, primary screen, cell-based, luminescence, high throughput; MG213 cells, MMTV-luciferase reporter, dexamethasone, overnight; activation, % at 9.1 µM; 370,000 tested, 1% active; AID 652017, 2013; in the data active means activation above about 7.8%;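 further: 0% = vehicle wells and 100% = reference activator wells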
hgDAF-12 ag = H. glycines DAF-12 receptor agonists, primary screen, cell-based, luminescence, HEK293, GAL4 fusion, UAS-luciferase. activation, % at 6.8 µM. HEK293 GAL4-hgDAF12 UAS-luciferase reporter, agonist luminescence; normalized to butyrate control. Nuclear hormone receptor DAF-12 (Heterodera glycines), GAL4 fusion. AID 687014, 2013. 370,000 tested, 1.8% active;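 active means activation above a cutoff set at the mean of all screened compounds plus 3 SD, cut at about 10% in these data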;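 further: 0% = DMSO wells and 100% = sodium butyrate wells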
hcDAF-12 act = H. contortus DAF-12 nuclear receptor activators, primary screen, cell-based, luminescence, HEK293, lit1-tk-luc reporter; HEK293 hcDAF-12 lit1-tk-luc reporter; 0% DMSO, 100% Δ7-dafachronic acid; activation, % at 6.8 µM; 370,000 tested, 1.4% active;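 active means activation above the mean of all tested compounds plus 3 SD, cut at about 5.5% in these data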;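 further: 100% = response to 3 µM Δ7-dafachronic acid high control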
ssDAF12 agonist = S. stercoralis DAF-12 nuclear receptor activators, primary screen, cell-based, luminescence, HEK293, GRIP1 co-expression, lit1-tk-luc; Nuclear hormone receptor DAF-12 (Strongyloides stercoralis); activation, % at 6.8 µM; HEK293 ssDAF-12/GRIP1 lit1-tk-luc reporter; % of 3 µM dafachronic acid response; AID 652126, 2013; 370,000 tested, 1% active;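 active means activation above the mean over all tested compounds plus 3 SD, cut at about 0.9% in these data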;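 further: 0% = DMSO-only wells and 100% = 3 µM delta7-dafachronic acid wells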
Numbers without * were called inactive; x = no result given. The list is not random: actives were taken first. Their share in the collection is about 4.8%.

SMILES	DAX1 inh-1	DAX1 inh-2	SMARCA2 activ	hgDAF-12 ag	hcDAF-12 act	ssDAF12 agonist
O=C(Nc1cccc2ccccc12)c1ccccc1	2	2	5	10	5.6*	0
C=CCN1[C@@H](C)COc2cccc(N3CCCC3)c2S1(=O)=O	x	0	0	3	-2	-1
Cc1ccc(-c2nn(-c3ccccc3)cc2C(N)=O)o1	0	1	-1	3	2	-1
CCCCOC(=O)c1ccc(NC(=O)c2ccoc2C)cc1	1	1	4	12*	1	-2
COc1cccc2sc(Nc3nc(-c4ccccn4)cs3)nc12	-3	x	x	x	x	x
CN=c1scc(C)n1/N=C/c1ccc2c(c1)OCO2	-1	5.6*	5	11*	9.6*	0
COc1ccc(OC(=O)NCCc2ccccc2)cc1	2	0	-2	13*	2	0
Nc1nc(-c2ccccc2)c(N=Nc2ccccc2Cl)s1	-1	-1	-4	5	5.8*	-1
CCc1cccc2c(C(=O)CN3C(=O)C(=O)N(C4CCCC4)C3=O)c[nH]c12	0	-1	-1	-2	-1	-1
O=C(Nc1nc2cc3c(cc2s1)OCO3)C1CC1	0	0	2	3	-1	-2
CCOc1ccc(-n2c(SCC(=O)NN=Cc3ccc(C(=O)O)cc3)nnc2-c2cccnc2)cc1	x	0	-2	0	0	0
COC(=O)[C@]12C[C@H](CC(=O)N3CCN(C(=O)c4ccco4)CC3)C(=O)N(Cc3ccco3)C1=C[C@H](C(C)(C)C)O[C@@H]2C	x	0	-3	-1	0	-2
Cc1ccc(C(=O)C(C)[n+]2cccc(C(N)=O)c2)cc1 (stereo not drawn)	7.1*	0	-3	-3	-1	-1
COC(=O)[C@]12C[C@H](CC(=O)N3CCCC3)C(=O)N(Cc3ccco3)C1=C[C@H](C(C)(C)C)O[C@@H]2C	x	-1	0	0	-1	-2
CC(C)n1nnnc1C1c2ccccc2C(=O)N1Cc1ccc(F)cc1 (stereo not drawn)	x	-1	-4	-4	0	0
CCCCCn1nnnc1C1(C)CN(S(C)(=O)=O)CC(=O)N1Cc1ccco1 (stereo not drawn)	x	0	-1	6	-1	0
COc1ccc(NS(=O)(=O)c2cccc(C(=O)NCC(c3ccc(OC)cc3)N3CCCCC3)c2)cc1 (stereo not drawn)	0	2	1	-3	0	-1
Fc1ccc(/C=N/Nc2nn[nH]n2)cc1	7.1*	0	0	-3	-1	-1
COc1cc(CO)ccc1OCc1ccc(Cl)nc1	4	0	4	11*	3	1.3*
CCSc1ccc(-c2cccc([N+](=O)[O-])c2)nn1	0	2	1	13*	6.2*	0
CCOc1cc(/C=C2/SC(=S)N(CC(=O)O)C2=O)ccc1OC(=O)c1cccs1	5.2*	-1	0	-4	0	-1
Cc1nc(Cl)sc1C(=O)Nc1ccc(C(C)(C)C)cc1	5.2*	-1	4	5	1	0
CC(C)C(C#CC1CC1)NCc1ccc2c(c1)OCO2 (stereo not drawn)	x	0	3	-3	-3	-2
O=C(CSc1nnc2c3ccccc3c3ccccc3c2n1)Nc1ccccc1F	0	0	0	0	5.8*	-1
CC1CC(C)CN(CCCNC(=O)c2ccc3nc(N4CCCCC4)sc3c2)C1 (stereo not drawn)	0	2	5	3	4	-1
SMILES	DAX1 inh-1	DAX1 inh-2	SMARCA2 activ	hgDAF-12 ag	hcDAF-12 act	ssDAF12 agonist
O=C(CSc1ncccn1)c1ccccc1Br	4.3*	0	3	3	0	-1
COc1ccc2[nH]c3c(c2c1)CCN[C@]31C(=O)N(Cc2cn(Cc3ccccc3)nn2)c2ccc(F)cc21	x	0	-3	0	-1	-1
O=C1c2ccccc2C(=O)N1CCc1ccccc1	4	0	1	7	6.2*	0.9*
CC(=O)Nc1ccc(NC(=O)CSc2nnc(-c3n[nH]c4c3CCC4)n2N)cc1	x	-1	-3	2	0	-1
Cc1cccc(C(=O)OCC(=O)c2ccc3c(c2)OCO3)c1O	2	3.9*	5	9	3	0
CCN=C1NC(c2cccc(Cl)c2)C(C(=O)OC)=C(C)N1Cc1ccccc1C(F)(F)F (stereo not drawn)	x	-1	-4	1	-1	-1
O=C(/C=C/c1cccs1)c1ccc(N2CCOCC2)cc1	3	1	-1	11*	3	0
CC1=C[C@]2(C[N+](Cc3ccccc3)=C(N)N2)n2c(=O)n(-c3ccccc3)c(=O)n2C1	x	0	1	-2	-3	-2
CNc1nc(N)c([N+](=O)[O-])c(NCC2CCCO2)n1 (stereo not drawn)	5.2*	0	-1	0	-2	-1
c1ccc(-c2csc(-c3cccnc3)n2)cc1	1	0	3	11*	3	-1
COc1ccc(N2CCN(C(=O)CSc3nnc(-c4cccnc4)n3-c3ccc(F)cc3)CC2)cc1	-1	0	7.9*	-3	-3	-2
COc1ccc(-c2nc(NC(=O)Cn3c(=O)oc4ccccc43)sc2C)cc1	4.7*	0	-2	2	3	0
O=c1oc2ccccc2cc1-c1ccccc1	6.0*	1	4	6	0	0
Cc1cc(C)c(S(=O)(=O)n2ccc3ccccc32)c(C)c1	0	1	-2	1	-1	1.7*
NC(=S)Nc1nc2ccccc2[nH]c1=O	x	0	-2	0	5.8*	1
Cc1ccccc1C(=O)N=c1sccn1C	2	0	-1	2	1	-1
Nc1ccc2nc(-c3ccc(-c4nc5ccc(N)cc5[nH]4)cc3)[nH]c2c1	x	0	-3	-2	-1	-2
CC(Sc1nncn1C)C(=O)Nc1ccc2ccccc2c1 (stereo not drawn)	4.6*	3	-1	1	1	-1
NC(=O)c1ccc2nc(-c3ccccc3)c(-c3ccccc3)nc2c1	0	0	1	-1	1	-1
